# Values without a mark were called inactive. Results filed as inconclusive are left out. Where a call stands in place of a potency, no number is given. Calls of active or inactive are those of the source. Unless noted, calls come from the whole dose curve.
# Tests used:
# [1] = Nuclear factor erythroid 2-related factor 2/antioxidant responsive element (Nrf2/ARE) small molecule agonists: qHTS cell viability counter screen in human keratinocytes (AID 1919968; active = well fitted curve in the direction sought with a large enough effect in the repeat runs; an effect the other way counts as inactive or inconclusive; note: nearly all actives have a fitted effect of over 55% in size; note: potency is the fitted concentration of half-maximal effect)
# How it was run: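 After a 5 h attachment period, ARE-reporter keratinocytes were dosed with compounds in DMSO and then cultured 23 h at 37 C. Cell viability came from CellTiter-Fluor signal read after a further 1 h.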
# [2] = Nuclear factor erythroid 2-related factor 2/antioxidant responsive element (Nrf2/ARE) small molecule agonists: luciferase reporter gene qHTS assay in human keratinocytes (AID 1919969); note: nearly all actives have a fitted effect of over 35% in size; note: potency is the fitted concentration of half-maximal effect
# [3] = molecular target: Gonadotropin-releasing hormone receptor (Homo sapiens) (UniProt P30968); assay: Human gonadotropin-releasing hormone receptor (GnRHR) small molecule agonists, calcium flux assay in GnRHR-HEK293 cells (AID 1920063); note: nearly all actives have a fitted effect of over 35% in size
# Chain of Gonadotropin-releasing hormone receptor (Homo sapiens) (P30968 whole entry, looked up): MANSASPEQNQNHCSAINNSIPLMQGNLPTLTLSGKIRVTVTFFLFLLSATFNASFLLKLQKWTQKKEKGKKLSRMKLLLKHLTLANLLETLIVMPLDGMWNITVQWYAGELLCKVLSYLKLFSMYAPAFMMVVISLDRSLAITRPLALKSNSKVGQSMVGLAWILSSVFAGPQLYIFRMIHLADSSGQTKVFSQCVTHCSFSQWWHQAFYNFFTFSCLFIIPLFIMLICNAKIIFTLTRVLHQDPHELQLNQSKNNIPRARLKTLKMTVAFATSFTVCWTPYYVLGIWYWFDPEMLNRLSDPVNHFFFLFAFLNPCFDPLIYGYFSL
# How it was run: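 We seeded human GnRHR-expressing HEK293 cells for 18 hours, loaded them with calcium dye for an hour at 37 C, added test compounds, and recorded fluorescence intensity kinetically for three minutes.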
# [4] = molecular target: KiSS-1 receptor (Homo sapiens) (UniProt Q969F8); assay: Human kisspeptin (KISS1R) small molecule agonists, calcium flux assay in KISS1R-HEK293 cells (AID 1920064; active = well fitted curve in the direction sought with a large enough effect in the repeat runs; an effect the other way counts as inactive or inconclusive)
# Chain of KiSS-1 receptor (Homo sapiens) (Q969F8 whole entry, looked up): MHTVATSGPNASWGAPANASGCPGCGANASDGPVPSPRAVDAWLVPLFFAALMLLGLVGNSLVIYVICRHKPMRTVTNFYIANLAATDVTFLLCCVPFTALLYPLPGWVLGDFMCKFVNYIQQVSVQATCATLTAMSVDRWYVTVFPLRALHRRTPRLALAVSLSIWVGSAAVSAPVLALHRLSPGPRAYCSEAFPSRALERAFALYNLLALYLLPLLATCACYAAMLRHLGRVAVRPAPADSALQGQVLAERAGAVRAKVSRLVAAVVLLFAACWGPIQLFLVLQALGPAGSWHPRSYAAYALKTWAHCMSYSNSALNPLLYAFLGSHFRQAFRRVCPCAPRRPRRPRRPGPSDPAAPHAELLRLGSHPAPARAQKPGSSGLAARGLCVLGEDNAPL
# How it was run: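 Kinetic calcium assay, 1 s sampling over 3 min at Ex/Em 480/540, in HEK293 cells engineered with human KISS1R; compounds delivered in DMSO after 1 h dye loading.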
# [5] = p53 small molecule agonists, cell-based qHTS assay with human liver microsomes: qHTS cell viability counter screen (AID 1963579); note: nearly all actives have a fitted effect of over 45% in size; note: potency is the fitted concentration of half-maximal effect
# How it was run: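 Viability of p53RE-bla cells is measured as CellTiter-Glo luminescence following a 16 h, 37 C incubation with compound, liver microsomes from human donors and NADPH.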
# [6] = p53 small molecule agonists, cell-based qHTS assay with rat liver microsomes: qHTS cell viability counter screen (AID 1963580); note: nearly all actives have a fitted effect of over 45% in size; note: potency is the fitted concentration of half-maximal effect
# How it was run: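 p53RE-bla HCT-116 cells (4,000/well) rested 5 h at 37 C, then given Tox21 compounds in DMSO with rat liver microsomes (0.5 mg/mL final) plus NADPH (0.5 mg/mL final) for 16 h at 37 C. Viability read by CellTiter-Glo luminescence after 30 min at room temperature.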
# [7] = p53 small molecule agonists, cell-based qHTS assay: qHTS cell viability counter screen (AID 1963581); note: nearly all actives have a fitted effect of over 45% in size
# How it was run: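 Following 5 h attachment, HCT-116 p53RE-bla cells took up compound for 16 h at 37 C; the reporter was read with B/G FRET substrate (2 h RT), and viability then via CellTiter-Glo ATP luminescence.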
# [8] = molecular target: 5-hydroxytryptamine receptor 2A (Homo sapiens) (UniProt P28223); assay: 5-hydroxytryptamine receptor 2A (HTR2A) small molecule antagonists, cell-based qHTS assay (AID 1963586); note: nearly all actives have a fitted effect of over 45% in size; note: potency is the fitted concentration of half-maximal effect
# Chain of 5-hydroxytryptamine receptor 2A (Homo sapiens) (P28223 whole entry, looked up): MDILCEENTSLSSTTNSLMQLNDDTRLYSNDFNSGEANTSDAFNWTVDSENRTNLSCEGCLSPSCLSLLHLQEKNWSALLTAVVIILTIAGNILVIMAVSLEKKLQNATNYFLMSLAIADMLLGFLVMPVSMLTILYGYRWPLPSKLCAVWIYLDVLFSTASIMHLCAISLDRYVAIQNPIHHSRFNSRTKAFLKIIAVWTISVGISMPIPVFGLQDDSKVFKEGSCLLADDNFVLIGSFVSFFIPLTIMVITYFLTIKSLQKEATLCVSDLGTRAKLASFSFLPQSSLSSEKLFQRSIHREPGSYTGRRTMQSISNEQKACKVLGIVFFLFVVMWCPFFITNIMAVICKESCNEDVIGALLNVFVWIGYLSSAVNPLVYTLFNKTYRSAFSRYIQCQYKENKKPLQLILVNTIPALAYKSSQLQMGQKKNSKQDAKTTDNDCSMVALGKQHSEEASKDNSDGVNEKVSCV
# How it was run: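 Antagonist-mode intracellular calcium assay: DOI (4 nM) added after 5 min compound pre-incubation at room temperature to dye-loaded HTR2A-CHO cells. Fluorescence followed for 3 min, sampled every second.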
# [9] = molecular target: 5-hydroxytryptamine receptor 2A (Homo sapiens) (UniProt P28223); assay: 5-hydroxytryptamine receptor 2A (HTR2A) small molecule agonists, cell-based qHTS assay (AID 1963587); note: nearly all actives have a fitted effect of over 30% in size
# How it was run: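 HTR2A-CHO cells, plated 18 h at 37 C/5% CO2, dye-loaded 1 h at 37 C; compounds in DMSO added by pin tool (agonist mode). Intracellular calcium flux read as kinetic fluorescence on FDSS over 2 min at 1 s intervals.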
# [10] = molecular target: Muscarinic acetylcholine receptor M1 (Homo sapiens) (UniProt P11229); assay: Cholinergic receptor muscarinic 1 (CHRM1) small molecule antagonists, cell-based qHTS assay (AID 1963588); note: nearly all actives have a fitted effect of over 40% in size; note: potency is the fitted concentration of half-maximal effect
# Chain of Muscarinic acetylcholine receptor M1 (Homo sapiens) (P11229 whole entry, looked up): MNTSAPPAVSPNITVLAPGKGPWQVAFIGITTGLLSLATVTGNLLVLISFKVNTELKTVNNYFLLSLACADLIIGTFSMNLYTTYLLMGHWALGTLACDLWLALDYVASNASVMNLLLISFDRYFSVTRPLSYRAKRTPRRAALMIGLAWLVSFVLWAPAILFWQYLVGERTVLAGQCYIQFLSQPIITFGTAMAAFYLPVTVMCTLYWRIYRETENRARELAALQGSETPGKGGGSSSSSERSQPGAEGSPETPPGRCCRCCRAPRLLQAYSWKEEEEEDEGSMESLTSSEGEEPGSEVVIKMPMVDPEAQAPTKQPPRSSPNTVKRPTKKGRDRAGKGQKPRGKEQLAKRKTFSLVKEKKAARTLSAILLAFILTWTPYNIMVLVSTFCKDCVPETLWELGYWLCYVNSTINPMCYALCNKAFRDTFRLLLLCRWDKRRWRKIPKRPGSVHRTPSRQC
# How it was run: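 CHRM1-CHO calcium-flux assay, antagonist mode. Cells were seeded 18 h, dye-loaded 1 h at 37 C and given compound for 5 min at RT, then acetylcholine was added at 50nM. FDSS fluorescence was read 3 min; 15 concentrations, three runs.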
# [11] = molecular target: Muscarinic acetylcholine receptor M1 (Homo sapiens) (UniProt P11229); assay: Cholinergic receptor muscarinic 1 (CHRM1) small molecule agonists, cell-based qHTS assay (AID 1963589); note: nearly all actives have a fitted effect of over 35% in size
# How it was run: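 Measures agonist-induced intracellular calcium rise. Stable human CHRM1 CHO line, 1 h dye load at 37 C, compounds from DMSO, kinetic fluorescence read.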
# [12] = cAMP Responsive Elements (CRE) small molecule agonists, cell-based qHTS assay (AID 1963590)
# How it was run: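 A CRE-responsive beta-lactamase reporter in HEK 293T cells was used. Treatment ran 3 h at 37 C; detection used LiveBLAzer B/G FRET substrate for 2 h at room temperature.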
# [13] = cAMP Responsive Elements (CRE) small molecule antagonists, cell-based qHTS assay (AID 1963591; active = well fitted inhibition curve with a large enough effect in the signal ratio in the repeat runs, not every such curve was filed as active; the % refers to the signal ratio; note: potency is the fitted concentration of half-maximal effect)
# How it was run: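 HEK293T cells carrying a CRE-driven beta-lactamase reporter receive compound and NKH477 (0.25 uM final) for 3 h. Fluorescence from LiveBLAzer B/G FRET substrate is read after 2 h at room temperature.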
# [14] = molecular target: Beta-2 adrenergic receptor (Homo sapiens) (UniProt P07550); assay: Adrenergic beta2 receptor (ADRB2) small molecule antagonists, cell-based qHTS assay (AID 1963592); note: nearly all actives have a fitted effect of over 50% in size; note: potency is the fitted concentration of half-maximal effect
# Chain of Beta-2 adrenergic receptor (Homo sapiens) (P07550 whole entry, looked up): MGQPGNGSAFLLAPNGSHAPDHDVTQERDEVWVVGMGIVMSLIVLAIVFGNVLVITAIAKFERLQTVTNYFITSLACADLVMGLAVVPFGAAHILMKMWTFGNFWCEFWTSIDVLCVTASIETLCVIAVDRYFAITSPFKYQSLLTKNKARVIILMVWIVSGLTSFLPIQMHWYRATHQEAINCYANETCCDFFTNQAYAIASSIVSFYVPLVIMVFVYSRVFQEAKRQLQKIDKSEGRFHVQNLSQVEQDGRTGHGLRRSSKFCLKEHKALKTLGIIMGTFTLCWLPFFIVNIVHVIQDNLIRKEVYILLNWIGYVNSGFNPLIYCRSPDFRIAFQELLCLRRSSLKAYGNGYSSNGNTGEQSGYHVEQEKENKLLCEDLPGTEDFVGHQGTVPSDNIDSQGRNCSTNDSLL
# How it was run: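 Cells (CHO, stable ADRB2 overexpression) incubated 18-20hr at 37C; compounds added from DMSO; agonist mix (1nM isoproterenol, 100uM IBMX, 25uM Ro-20-1724) added; 0.5hr RT; d2-cAMP and anti-cAMP-cryptate added; 1hr RT; 665/615 nm read.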
# [15] = molecular target: Beta-2 adrenergic receptor (Homo sapiens) (UniProt P07550); assay: Adrenergic beta2 receptor (ADRB2) small molecule agonists, cell-based qHTS assay (AID 1963593);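 note: CHO cells stably overexpressing human ADRB2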
# How it was run: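 CHO cells stably over-expressing ADRB2 were plated overnight at 37C, then dosed with compounds plus a stimulation mix containing 100uM IBMX and 25uM Ro-20-1724 for 0.5hr at room temperature. cAMP was measured by HTRF competition, 1hr.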
# [16] = molecular target: D(2) dopamine receptor (Homo sapiens) (UniProt P14416); assay: Dopamine D2 receptor (DRD2) small molecule agonists, cell-based qHTS assay (AID 1963594); note: nearly all actives have a fitted effect of over 35% in size
# Chain of D(2) dopamine receptor (Homo sapiens) (P14416 whole entry, looked up): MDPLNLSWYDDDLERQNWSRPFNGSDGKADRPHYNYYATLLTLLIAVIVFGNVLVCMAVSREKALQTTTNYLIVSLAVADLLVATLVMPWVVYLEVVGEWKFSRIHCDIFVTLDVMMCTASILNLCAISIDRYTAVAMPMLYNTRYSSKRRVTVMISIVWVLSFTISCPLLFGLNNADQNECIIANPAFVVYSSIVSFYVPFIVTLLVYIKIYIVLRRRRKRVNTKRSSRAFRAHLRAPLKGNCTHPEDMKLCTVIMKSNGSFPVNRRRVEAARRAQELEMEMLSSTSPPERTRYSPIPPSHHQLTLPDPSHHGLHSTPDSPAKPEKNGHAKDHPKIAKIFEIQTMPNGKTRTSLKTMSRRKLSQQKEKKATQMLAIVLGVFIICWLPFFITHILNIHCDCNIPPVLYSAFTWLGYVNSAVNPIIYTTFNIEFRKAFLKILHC
# How it was run: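 HEK293 cells stably expressing DRD2 were cultured 24 h at 37 C, then given Ro20-1724 (0.1 mM final) and compounds for 10 min at room temperature. NKH477 (200nM) was then added for 30 min. cAMP was read by HTRF.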
# [17] = molecular target: D(2) dopamine receptor (Homo sapiens) (UniProt P14416); assay: Dopamine D2 receptor (DRD2) small molecule antagonists, cell-based qHTS assay (AID 1963595; active = well fitted inhibition curve with a large enough effect in the signal ratio in the repeat runs, with a control signal flat; the % refers to the signal ratio; note: potency is the fitted concentration of half-maximal effect)
# How it was run: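 DRD2-HEK293; 0.1 mM Ro20-1724; cpd 10 min RT; NKH477 200 nM + quinpirole 12 nM, 30 min RT; HTRF cAMP (cAMP-d2/anti-cAMP cryptate), 665/620 nm ratio after 1 h.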
# [18] = p53 small molecule agonists, cell-based qHTS assay with rat liver microsomes (AID 1963578)
# How it was run: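 Quantitative HTS of the Tox21 10K library: p53RE-bla cells, rat liver microsomes plus NADPH at 0.5 mg/mL final each, 16 h at 37 C, beta-lactamase fluorescence detection.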
# [19] = p53 small molecule agonists, cell-based qHTS assay (AID 1963582; active = well fitted activation curve with a large enough effect in the signal ratio in the repeat runs, not every such curve was filed as active; the % refers to the signal ratio)
# How it was run: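 In this cell-based concentration-response screen, a p53 response element drives beta-lactamase; cells received DMSO-borne compounds after 5 h culture and were incubated a further 16 h before FRET substrate development.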
# [20] = G protein-coupled receptor (GPCR) small molecule agonists, calcium flux assay: HEK293 wild type cell line counter screen (AID 1920065)
# How it was run: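 Calcium-sensitive dye, loaded 1 h at 37 C into cells cultured 18 h, reports compound-evoked calcium release as fluorescence (Ex/Em 480/540), measured over 3 min. Agonist mode; 15-point titrations, triplicate.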
Compound,Potency [1],Potency [2],Potency [3],Potency [4],Potency [5],Potency [6],Potency [7],Potency [8],Potency [9],Potency [10],Potency [11],Potency [12],Potency [13],Potency [14],Potency [15],Potency [16],Potency [17],Potency [18],Potency [19],Potency [20]
FB(F)F,inactive,inactive,inactive,inactive,inactive,inactive,inactive,inactive,inactive,inactive,inactive,inactive,inactive,inactive,inactive,inactive,inactive,,,
C=CCOCC(O)CCl (stereo unspecified),inactive,inactive,inactive,inactive,inactive,inactive,inactive,,inactive,inactive,inactive,inactive,inactive,inactive,,inactive,inactive,inactive,,
CC1=CC=C(C(C)C)CC1,inactive,inactive,inactive,inactive,inactive,inactive,inactive,inactive,inactive,inactive,inactive,inactive,inactive,inactive,inactive,inactive,inactive,,inactive,
CCCCOC(=O)CCC(C)=O,inactive,inactive,inactive,inactive,,,inactive,inactive,inactive,inactive,inactive,inactive,inactive,inactive,,inactive,inactive,,,inactive
Nc1cc(Cl)cc(S(=O)(=O)O)c1O,inactive,inactive,inactive,inactive,inactive,inactive,inactive,inactive,inactive,inactive,inactive,inactive,inactive,inactive,,inactive,,,,
CCOC(=O)Nc1ccc2c(c1)N(C(=O)CCN1CCOCC1)c1ccccc1S2,inactive,inactive,inactive,inactive,,inactive,inactive,,inactive,0.918 µM (active),inactive,inactive,,inactive,inactive,inactive,inactive,inactive,inactive,
C=CCOc1ccccc1OCC(O)CNC(C)C (stereo unspecified),inactive,inactive,inactive,inactive,,inactive,,,inactive,inactive,inactive,inactive,inactive,,,inactive,inactive,,,inactive
OCC1CC=CCC1 (stereo unspecified),inactive,inactive,inactive,inactive,inactive,inactive,inactive,inactive,inactive,inactive,inactive,inactive,inactive,inactive,inactive,inactive,inactive,,,
CCCCCCCCCCCCCBr,inactive,inactive,inactive,inactive,inactive,inactive,inactive,inactive,inactive,inactive,inactive,inactive,inactive,inactive,inactive,inactive,inactive,,,
CC[C@]1(O)C[C@H]2CN(CCc3c([nH]c4ccccc34)[C@@](C(=O)OC)(c3cc4c(cc3OC)N(C=O)[C@H]3[C@@](O)(C(=O)OC)[C@H](OC(C)=O)[C@]5(CC)C=CCN6CC[C@]43[C@@H]65)C2)C1,inactive,0.596 µM (active),inactive,inactive,,,,,,,,,,inactive,,,inactive,inactive,,
CCCCC(CC)CNCC(CC)CCCC (stereo unspecified),inactive,inactive,inactive,inactive,,,inactive,,inactive,inactive,inactive,inactive,inactive,inactive,inactive,inactive,inactive,,,inactive
c1ccccc1,inactive,inactive,inactive,inactive,,,,inactive,inactive,inactive,inactive,inactive,inactive,inactive,,inactive,inactive,,,inactive
COc1cccc(N(C)C(=S)Oc2ccc3c(c2)CCCC3)n1,inactive,inactive,inactive,inactive,,inactive,inactive,5.79 µM (active),inactive,inactive,inactive,inactive,,inactive,,inactive,inactive,inactive,,
CC(C)NCC(O)COc1cccc2[nH]ccc12 (stereo unspecified),inactive,inactive,inactive,inactive,,,,,,,,inactive,inactive,inactive,,inactive,inactive,,inactive,inactive
CCOC(=O)c1ccc(C#Cc2ccc3c(c2)C(C)(C)CCS3)nc1,inactive,inactive,inactive,inactive,inactive,inactive,inactive,inactive,,inactive,inactive,,,inactive,inactive,inactive,inactive,,,
Cc1ccc(C(C)OC(=O)C2(C)CCC(C(=O)O)C2(C)C)cc1 (stereo unspecified),inactive,inactive,inactive,inactive,,inactive,inactive,inactive,inactive,inactive,inactive,inactive,,inactive,,inactive,inactive,,,
O=C(O)c1ccc(O)c(O)c1,inactive,inactive,inactive,inactive,inactive,inactive,inactive,inactive,inactive,inactive,inactive,inactive,inactive,inactive,,inactive,inactive,,,
c1ccc(Sc2ccccc2)cc1,inactive,68.6 µM (active),inactive,inactive,,,inactive,inactive,inactive,inactive,inactive,inactive,inactive,inactive,,,inactive,,,
Oc1ccc2c(c1)Cc1ccccc1-2,inactive,inactive,inactive,inactive,inactive,inactive,inactive,inactive,,inactive,inactive,inactive,inactive,inactive,,inactive,inactive,,,
CC(CC(=O)Cl)CC(C)(C)C (stereo unspecified),inactive,inactive,inactive,inactive,inactive,inactive,inactive,,inactive,inactive,inactive,inactive,inactive,inactive,inactive,,inactive,,,
Oc1cc2ccccc2c2ccccc12,13.7 µM (active),inactive,inactive,inactive,10.2 µM (active),6.46 µM (active),,inactive,inactive,inactive,inactive,,,inactive,,,30.6 µM (active),,,
CCCCCCCC/C=C\CCCCCCCCO,inactive,inactive,inactive,inactive,inactive,inactive,inactive,inactive,inactive,inactive,inactive,inactive,inactive,54.4 µM (active),,inactive,inactive,,,
N=C(N)S(=O)O,inactive,inactive,inactive,inactive,,,inactive,,inactive,inactive,inactive,inactive,inactive,inactive,,inactive,inactive,,,
OCCc1ccncc1,inactive,inactive,inactive,inactive,inactive,inactive,,,inactive,inactive,inactive,inactive,inactive,,inactive,inactive,,,,
COc1cc(OC)c2ccc(=O)oc2c1,inactive,inactive,inactive,inactive,inactive,inactive,inactive,inactive,inactive,inactive,inactive,inactive,inactive,inactive,,inactive,inactive,,,
Cc1ncc([C@@H](CCCCCCc2ccc3c(n2)NCCC3)CC(=O)O)cn1,inactive,inactive,inactive,inactive,,inactive,,inactive,inactive,inactive,inactive,inactive,0.545 µM (active),,inactive,inactive,,,,
